Results from PubChem BioAssay (Tox21).
Values joined by “and” are separate entries in the source; they are usually repeats but may differ in a detail not shown here. Equal entries are not always repeated. Unmarked numbers belong to inactive results. Results filed as inconclusive are left out. A call without a number means that no potency is given here. Active and inactive are the calls of the source. Unless noted, calls come from the whole dose curve.

Columns and labels:
[1] = Nuclear factor erythroid 2-related factor 2/antioxidant responsive element (Nrf2/ARE) small molecule agonists: luciferase reporter gene qHTS assay in human keratinocytes (AID 1919969); note: nearly all actives have a fitted effect of over 35% in size; note: potency is the fitted concentration of half-maximal effect
[2] = target: Gonadotropin-releasing hormone receptor (Homo sapiens) (UniProt P30968); experiment: Human gonadotropin-releasing hormone receptor (GnRHR) small molecule agonists, calcium flux assay in GnRHR-HEK293 cells (AID 1920063); note: nearly all actives have a fitted effect of over 35% in size; note: potency is the fitted concentration of half-maximal effect
How it was run: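 Tox21-format agonist screen using human GnRHR-expressing HEK293 cells and a fluorescent calcium dye; kinetic 3-min fluorescence reading after compound addition, 15-point concentration series run in triplicate.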

[3] = target: KiSS-1 receptor (Homo sapiens) (UniProt Q969F8); experiment: Human kisspeptin (KISS1R) small molecule agonists, calcium flux assay in KISS1R-HEK293 cells (AID 1920064; active = well fitted activation curve with a large enough effect in the repeat runs; note: potency is the fitted concentration of half-maximal effect)
How it was run: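 Intracellular calcium mobilization in KISS1R-HEK293 cells was recorded by fluorescence (Ex/Em 480/540) for 3 min following compound addition to cells pre-loaded 1 h with calcium dye.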

[4] = G protein-coupled receptor (GPCR) small molecule agonists, calcium flux assay: HEK293 wild type cell line counter screen (AID 1920065); note: potency is the fitted concentration of half-maximal effect
How it was run: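 In this agonist-mode screen, ATP is the positive control and DMSO the vehicle. Cells grow 18 h before a 1 h dye incubation at 37 C; signal is taken at Ex/Em 480/540 over 3 min.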

[5] = p53 small molecule agonists, cell-based qHTS assay with human liver microsomes (AID 1963577);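 note: p53 response element beta-lactamase reporter cells with liver microsomes plus NADPH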
How it was run: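 p53RE-bla cells; 5 h settle, 37 C/5% CO2; cpd + HLM 0.5 mg/mL + NADPH 0.5 mg/mL (final); 16 h 37 C; LiveBLAzer 2 h RT dark; fluorescence readout.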

[6] = p53 small molecule agonists, cell-based qHTS assay with human liver microsomes: qHTS cell viability counter screen (AID 1963579); note: nearly all actives have a fitted effect of over 45% in size; note: potency is the fitted concentration of half-maximal effect
How it was run: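 Luminescent CellTiter-Glo read-out, 30 min at room temperature, gauged cytotoxicity in p53RE-bla cells exposed 16 h at 37 C to DMSO-dissolved compounds with metabolic activation by human liver microsomes and NADPH, each 0.5 mg/mL final.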

[7] = p53 small molecule agonists, cell-based qHTS assay with rat liver microsomes: qHTS cell viability counter screen (AID 1963580); note: nearly all actives have a fitted effect of over 45% in size
How it was run: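 p53RE-bla HCT-116 cells were exposed 16 h at 37 C to compounds with rat liver microsomes (0.5 mg/mL) and NADPH (0.5 mg/mL). Viability was measured in the same wells as ATP content by CellTiter-Glo luminescence.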

[8] = p53 small molecule agonists, cell-based qHTS assay: qHTS cell viability counter screen (AID 1963581); note: nearly all actives have a fitted effect of over 45% in size; note: potency is the fitted concentration of half-maximal effect
How it was run: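 Compounds are pinned onto HCT-116 p53RE-bla cells and left 16 h at 37 C. Following the reporter FRET read, ATP is quantified by CellTiter-Glo luminescence after 30 min at room temperature.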

[9] = p53 small molecule agonists, cell-based qHTS assay (AID 1963582; active = well fitted activation curve with a large enough effect in the signal ratio in the repeat runs, not every such curve was filed as active; the % refers to the signal ratio; note: potency is the fitted concentration of half-maximal effect)
How it was run: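 Agonist activity was scored from beta-lactamase FRET fluorescence in p53RE-bla cells treated 16 h at 37 C with compounds in DMSO, substrate incubation being 2 h at room temperature.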

[10] = target: 5-hydroxytryptamine receptor 2A (Homo sapiens) (UniProt P28223); experiment: 5-hydroxytryptamine receptor 2A (HTR2A) small molecule antagonists, cell-based qHTS assay (AID 1963586); note: nearly all actives have a fitted effect of over 45% in size; note: potency is the fitted concentration of half-maximal effect
How it was run: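 Antagonist-mode intracellular calcium assay: DOI (4 nM) added after 5 min compound pre-incubation at room temperature to dye-loaded HTR2A-CHO cells. Fluorescence followed for 3 min, sampled every second.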

[11] = target: 5-hydroxytryptamine receptor 2A (Homo sapiens) (UniProt P28223); experiment: 5-hydroxytryptamine receptor 2A (HTR2A) small molecule agonists, cell-based qHTS assay (AID 1963587); note: nearly all actives have a fitted effect of over 30% in size; note: potency is the fitted concentration of half-maximal effect
How it was run: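 CHO cells stably expressing human HTR2A, plated 18 h, loaded with calcium dye 1 h at 37 C. Agonist mode: compounds added and intracellular calcium fluorescence recorded kinetically for 2 min at 1 sec intervals.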

[12] = target: Muscarinic acetylcholine receptor M1 (Homo sapiens) (UniProt P11229); experiment: Cholinergic receptor muscarinic 1 (CHRM1) small molecule antagonists, cell-based qHTS assay (AID 1963588); note: nearly all actives have a fitted effect of over 40% in size; note: potency is the fitted concentration of half-maximal effect
How it was run: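 CHRM1-CHO calcium-flux assay, antagonist mode. Cells were seeded 18 h, dye-loaded 1 h at 37 C and given compound for 5 min at RT, then acetylcholine was added at 50nM. FDSS fluorescence was read 3 min; 15 concentrations, three runs.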

[13] = target: Muscarinic acetylcholine receptor M1 (Homo sapiens) (UniProt P11229); experiment: Cholinergic receptor muscarinic 1 (CHRM1) small molecule agonists, cell-based qHTS assay (AID 1963589); note: nearly all actives have a fitted effect of over 35% in size; note: potency is the fitted concentration of half-maximal effect
How it was run: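 Stable CHRM1-CHO cells (human receptor) were incubated 18 h, dye-loaded for 1 h at 37 C and exposed to test compounds for agonist activity, with calcium-dependent fluorescence followed kinetically.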

[14] = target: D(2) dopamine receptor (Homo sapiens) (UniProt P14416); experiment: Dopamine D2 receptor (DRD2) small molecule agonists, cell-based qHTS assay (AID 1963594); note: nearly all actives have a fitted effect of over 35% in size
How it was run: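 HEK293 cells stably expressing human DRD2, pre-treated with PDE inhibitor Ro20-1724 (0.1 mM final) and compound 10 min at room temperature, then stimulated with NKH477 (200nM […]) for 30 min. cAMP read by HTRF (665/620 nm).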

[15] = target: D(2) dopamine receptor (Homo sapiens) (UniProt P14416); experiment: Dopamine D2 receptor (DRD2) small molecule antagonists, cell-based qHTS assay (AID 1963595; active = well fitted inhibition curve with a large enough effect in the signal ratio in the repeat runs, with a control signal flat; the % refers to the signal ratio; note: potency is the fitted concentration of half-maximal effect)
How it was run: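 HTRF cAMP read-out at 665 and 620 nm emission (340 nm excitation). Antagonist mode: compounds were tested against 12 nM quinpirole in DRD2-HEK293 cells, with 200 nM NKH477 raising cAMP and 0.1 mM Ro20-1724 blocking its breakdown.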

[16] = p53 small molecule agonists, cell-based qHTS assay with rat liver microsomes (AID 1963578)
How it was run: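 Rat liver microsome activation: microsomes 0.5 mg/mL, NADPH 0.5 mg/mL final; p53RE-bla cells, 16 h 37 C; LiveBLAzer readout, 2 h RT dark.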

[17] = target: Beta-2 adrenergic receptor (Homo sapiens) (UniProt P07550); experiment: Adrenergic beta2 receptor (ADRB2) small molecule antagonists, cell-based qHTS assay (AID 1963592); note: nearly all actives have a fitted effect of over 50% in size; note: potency is the fitted concentration of half-maximal effect
How it was run: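 Cells (CHO, stable ADRB2 overexpression) incubated 18-20hr at 37C; compounds added from DMSO; agonist mix (1nM isoproterenol, 100uM IBMX, 25uM Ro-20-1724) added; 0.5hr RT; d2-cAMP and anti-cAMP-cryptate added; 1hr RT; 665/615 nm read.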

[18] = target: Beta-2 adrenergic receptor (Homo sapiens) (UniProt P07550); experiment: Adrenergic beta2 receptor (ADRB2) small molecule agonists, cell-based qHTS assay (AID 1963593);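 note: CHO cells stably overexpressing human ADRB2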
How it was run: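 CHO cells stably over-expressing ADRB2 were plated overnight at 37C, then dosed with compounds plus a stimulation mix containing 100uM IBMX and 25uM Ro-20-1724 for 0.5hr at room temperature. cAMP was measured by HTRF competition, 1hr.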

[19] = cAMP Responsive Elements (CRE) small molecule agonists, cell-based qHTS assay (AID 1963590); note: potency is the fitted concentration of half-maximal effect
How it was run: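 FRET-based beta-lactamase readout (LiveBLAzer B/G, 2 h RT) quantified CRE activation in HEK 293T CRE-bla cells after 3 h treatment with DMSO-dissolved compounds.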

[20] = cAMP Responsive Elements (CRE) small molecule antagonists, cell-based qHTS assay (AID 1963591; active = well fitted inhibition curve with a large enough effect in the signal ratio in the repeat runs, not every such curve was filed as active; the % refers to the signal ratio)
How it was run: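 qHTS in CRE-bla HEK 293T cells: compound in DMSO, then 0.25 uM NKH477 (final), 3 h at 37 °C/5% CO2; beta-lactamase FRET read-out after 2 h substrate incubation.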

Sequence of Gonadotropin-releasing hormone receptor (Homo sapiens) (P30968 whole entry, looked up): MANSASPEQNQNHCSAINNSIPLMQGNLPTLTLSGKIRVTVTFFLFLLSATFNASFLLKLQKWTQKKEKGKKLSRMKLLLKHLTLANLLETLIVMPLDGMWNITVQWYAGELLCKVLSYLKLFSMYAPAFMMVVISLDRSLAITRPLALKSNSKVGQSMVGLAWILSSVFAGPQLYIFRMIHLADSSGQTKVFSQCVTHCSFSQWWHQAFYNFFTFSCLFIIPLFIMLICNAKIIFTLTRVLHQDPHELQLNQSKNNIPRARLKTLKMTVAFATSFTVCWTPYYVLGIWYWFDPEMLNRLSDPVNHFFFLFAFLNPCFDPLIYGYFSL
Sequence of 5-hydroxytryptamine receptor 2A (Homo sapiens) (P28223 whole entry, looked up): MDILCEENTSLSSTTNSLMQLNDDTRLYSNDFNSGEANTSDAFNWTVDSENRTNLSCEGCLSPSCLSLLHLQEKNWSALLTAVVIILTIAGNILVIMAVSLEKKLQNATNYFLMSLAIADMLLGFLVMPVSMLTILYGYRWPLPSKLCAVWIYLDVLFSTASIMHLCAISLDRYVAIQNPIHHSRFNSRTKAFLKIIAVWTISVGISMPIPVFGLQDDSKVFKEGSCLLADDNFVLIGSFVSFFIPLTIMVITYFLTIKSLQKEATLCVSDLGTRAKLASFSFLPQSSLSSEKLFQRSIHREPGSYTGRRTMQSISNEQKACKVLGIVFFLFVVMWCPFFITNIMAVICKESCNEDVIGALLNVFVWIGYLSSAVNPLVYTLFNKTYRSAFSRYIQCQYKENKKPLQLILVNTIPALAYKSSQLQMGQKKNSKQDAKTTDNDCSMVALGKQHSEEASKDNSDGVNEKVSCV
Sequence of Muscarinic acetylcholine receptor M1 (Homo sapiens) (P11229 whole entry, looked up): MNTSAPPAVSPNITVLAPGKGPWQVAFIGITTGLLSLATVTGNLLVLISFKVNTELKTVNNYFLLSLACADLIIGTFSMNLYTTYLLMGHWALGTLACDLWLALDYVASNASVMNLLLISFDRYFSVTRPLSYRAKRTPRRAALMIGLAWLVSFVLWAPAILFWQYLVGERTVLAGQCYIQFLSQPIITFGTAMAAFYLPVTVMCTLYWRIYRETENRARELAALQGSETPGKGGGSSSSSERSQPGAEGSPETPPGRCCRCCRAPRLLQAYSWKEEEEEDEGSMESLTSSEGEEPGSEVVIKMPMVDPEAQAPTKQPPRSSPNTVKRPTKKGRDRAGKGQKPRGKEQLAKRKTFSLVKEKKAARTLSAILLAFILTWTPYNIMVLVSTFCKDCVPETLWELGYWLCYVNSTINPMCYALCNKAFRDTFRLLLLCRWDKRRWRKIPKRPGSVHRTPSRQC
Sequence of D(2) dopamine receptor (Homo sapiens) (P14416 whole entry, looked up): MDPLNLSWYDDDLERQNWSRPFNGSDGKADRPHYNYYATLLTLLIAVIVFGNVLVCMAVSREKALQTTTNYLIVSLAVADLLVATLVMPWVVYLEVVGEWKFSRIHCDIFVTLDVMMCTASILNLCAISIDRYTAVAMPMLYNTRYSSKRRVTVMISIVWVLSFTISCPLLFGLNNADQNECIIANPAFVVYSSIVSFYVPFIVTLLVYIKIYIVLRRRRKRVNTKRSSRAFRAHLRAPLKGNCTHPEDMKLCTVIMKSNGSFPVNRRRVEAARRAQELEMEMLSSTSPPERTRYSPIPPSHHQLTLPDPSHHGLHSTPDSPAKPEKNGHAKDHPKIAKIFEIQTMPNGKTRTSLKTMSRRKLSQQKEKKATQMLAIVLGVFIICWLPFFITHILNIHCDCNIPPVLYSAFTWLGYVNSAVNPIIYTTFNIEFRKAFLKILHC
Sequence of Beta-2 adrenergic receptor (Homo sapiens) (P07550 whole entry, looked up): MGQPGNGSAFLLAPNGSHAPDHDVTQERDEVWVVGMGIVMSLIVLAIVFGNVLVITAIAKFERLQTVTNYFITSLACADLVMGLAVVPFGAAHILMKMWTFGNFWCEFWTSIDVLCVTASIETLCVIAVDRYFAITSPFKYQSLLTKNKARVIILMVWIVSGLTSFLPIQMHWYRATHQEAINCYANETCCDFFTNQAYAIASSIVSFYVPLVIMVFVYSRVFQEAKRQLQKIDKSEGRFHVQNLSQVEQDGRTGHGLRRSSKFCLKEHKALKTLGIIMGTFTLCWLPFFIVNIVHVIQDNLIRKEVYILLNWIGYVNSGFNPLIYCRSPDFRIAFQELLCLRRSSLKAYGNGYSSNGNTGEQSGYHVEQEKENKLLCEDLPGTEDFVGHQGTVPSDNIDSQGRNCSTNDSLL
Sequence of KiSS-1 receptor (Homo sapiens) (Q969F8 whole entry, looked up): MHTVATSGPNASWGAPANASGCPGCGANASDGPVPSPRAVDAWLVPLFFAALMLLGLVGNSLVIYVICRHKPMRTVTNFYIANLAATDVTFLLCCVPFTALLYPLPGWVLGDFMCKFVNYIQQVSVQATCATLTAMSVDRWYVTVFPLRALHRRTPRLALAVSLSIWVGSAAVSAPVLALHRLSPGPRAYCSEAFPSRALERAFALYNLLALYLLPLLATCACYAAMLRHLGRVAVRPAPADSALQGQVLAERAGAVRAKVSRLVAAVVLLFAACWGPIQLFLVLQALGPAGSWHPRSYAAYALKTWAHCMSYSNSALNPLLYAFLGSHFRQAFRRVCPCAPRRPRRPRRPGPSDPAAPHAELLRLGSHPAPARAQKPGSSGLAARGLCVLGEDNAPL

Row | SMILES | Potency [1] | Potency [2] | Potency [3] | Potency [4] | Potency [5] | Potency [6] | Potency [7] | Potency [8] | Potency [9] | Potency [10] | Potency [11] | Potency [12] | Potency [13] | Potency [14] | Potency [15] | Potency [16] | Potency [17] | Potency [18] | Potency [19] | Potency [20]
1 | Nc1ccc2cc3ccc(N)cc3nc2c1 | 1.54 µM (active) and 6.68 µM (active) | 38.9 µM (active) and 16.9 µM (active) | 49 µM (active) and 23.9 µM (active) | 38.9 µM (active) and 16.9 µM (active) | inactive | inactive | inactive | inactive | 1.82 µM (active) | inactive | 19.5 µM (active) and 19 µM (active) | inactive | 43.6 µM (active) and 23.9 µM (active) | inactive | inactive |  |  |  |  | 
2 | NC(=O)c1nc(-c2cccc(-c3cc(F)ccc3OCC(F)(F)C(F)(F)F)c2)n[nH]1 | inactive | inactive | inactive | inactive | inactive | inactive |  |  |  | inactive | inactive | inactive | inactive | inactive | inactive | inactive | inactive |  |  | 
3 | OC(CCN1CCCCC1)(c1ccccc1)C1CC2C=CC1C2 (stereo not given) | inactive | inactive | inactive | inactive | inactive |  | inactive | inactive | inactive | inactive | inactive | 0.0013 µM (active) | inactive | inactive | inactive | inactive | inactive | inactive |  | 
4 | O=C1CCC/C=C\CCCCCCCCCC1 | 54.5 µM (active) | inactive | inactive | inactive | inactive |  |  | inactive | inactive | inactive | inactive | inactive | inactive | inactive | inactive | inactive | inactive | inactive | inactive | inactive
5 | COc1cc(C=C2CCC/C(=C\c3ccc(O)c(OC)c3)C2=O)ccc1O | 6.68 µM (active) | inactive | inactive | inactive | inactive | inactive |  | 14.1 µM (active) | inactive | 18.3 µM (active) |  | inactive | inactive | inactive | inactive | inactive |  | inactive |  | 
6 | O=C1Nc2ccc(Cl)cc2[C@@](C#CC2CC2)(C(F)(F)F)O1 | inactive | inactive | inactive | inactive | inactive | inactive |  | inactive | inactive | 14.5 µM (active) |  | inactive | inactive |  |  | inactive | inactive |  |  | 
7 | O=C1OC(=O)c2cc(-c3ccc4c(c3)C(=O)OC4=O)ccc21 | 48.6 µM (active) | inactive | inactive | inactive | inactive |  | inactive | inactive | inactive | inactive | inactive |  | inactive | inactive | inactive | inactive | inactive | inactive | inactive | inactive
8 | CC(O)(c1ccc(Cl)cc1)c1ccc(Cl)cc1 | inactive | inactive | inactive | inactive | inactive | 45.8 µM (active) |  | inactive | inactive |  | 49 µM (active) | inactive | inactive | inactive |  | inactive |  |  |  | 
9 | CN(C)[C@@H](CCOc1cccc2ccccc12)c1ccccc1 | inactive | inactive | inactive | inactive | inactive |  | inactive | inactive | inactive | 3.26 µM (active) | 10.7 µM (active) |  | inactive | inactive | inactive | inactive | inactive |  | inactive | 
10 | Cc1cc(CCN2CCN(c3nsc4ccccc34)CC2)cc2c1NC(=O)CC2(C)C | inactive | inactive | inactive | inactive | inactive |  |  | 45.8 µM (active) |  | inactive | inactive | 16.8 µM (active) | inactive | inactive | 243 nM (active) | inactive | 34.4 µM (active) |  |  | 
11 | CO[Si](OC)(c1ccccc1)c1ccccc1 | inactive | inactive | inactive | inactive | inactive | inactive |  | inactive | inactive |  | inactive | inactive | inactive | inactive | inactive | inactive | inactive |  | inactive | inactive
12 | Cc1nc(Nc2ncc(C(=O)Nc3c(C)cccc3Cl)s2)cc(N2CCN(CCO)CC2)n1 | inactive | inactive | inactive | inactive | inactive |  |  |  | inactive | inactive | inactive | inactive | inactive |  | inactive | inactive | inactive | inactive | 841 nM (active) | inactive
13 | NCCCOCCOCCOCCCN | inactive | inactive | inactive | inactive | inactive |  | inactive | inactive |  | inactive | inactive | inactive | inactive |  | inactive | inactive | inactive |  |  | 
